Data: PubChem BioAssay (NCI)
This is part of a sample that, as a whole, favours compounds with a hit. Of some 83,000 tested, about 20% had one in any assay.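 Interpretation: 100, growth as untreated; towards 0, rising growth inhibition; 0, no net growth; 0 to -100, cell death. Compounds scoring below 10 were considered active.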 A number with no mark means an inactive call. Calls of active or inactive are those of the source.

Experiments:
Assay in all cases: NCI-60 one-dose screen, 48 h (100 = growth as untreated, 0 = no growth, -100 = all killed)
Conditions in all cases: 10 µM unless noted
[1] = system: NCI-H23 lung
[2] = system: NCI-H226 lung
[3] = system: NCI-H322M lung
[4] = system: HOP-62 NSCLC
[5] = system: NCI-H460 lung
[6] = system: HOP-92 NSCLC
[7] = system: NCI-H522 lung
[8] = system: A549/ATCC NSCLC
[9] = system: 786-0 renal
[10] = system: COLO 205 colon
[11] = system: DU-145 prostate
[12] = system: K-562 leukemia
[13] = system: MALME-3M melanoma
[14] = system: MDA-MB-231 breast
[15] = system: RXF 393 renal
[16] = system: SF-268 CNS
[17] = system: SF-295 CNS
[18] = system: SF-539 CNS
[19] = system: UACC-257 melanoma
[20] = system: M14 melanoma

SMILES | growth [1] | growth [2] | growth [3] | growth [4] | growth [5] | growth [6] | growth [7] | growth [8] | growth [9] | growth [10] | growth [11] | growth [12] | growth [13] | growth [14] | growth [15] | growth [16] | growth [17] | growth [18] | growth [19] | growth [20]
COc1cc2nc(-c3ccc(C(F)(F)F)cc3)cc(OCCCN3CCCC3)c2cc1OC | 57.3% | -8.25% (active) | 62.8% | 63.6% | 22% | 23.2% | 28.5% | 39.9% | 48.4% | 22.1% | 41.7% | 24.6% | 51.2% | 25.7% | 44.4% | 45.5% | -28.3% (active) | 45.8% | 22.7% | 
C=C1C(=O)O[C@H]2[C@H]1CC/C(COC(=O)NCc1c[nH]c3ccc(F)cc13)=C\CC[C@@]1(C)O[C@@H]21 | 48.4% | 4.11% (active) | 80.9% | 62.4% | 27.9% | -18.1% (active) | -75.2% (active) | 54.6% | -51.5% (active) | -59.1% (active) | -62.9% (active) | 1.89% (active) | -68.8% (active) | -57.5% (active) | -88.5% (active) | 36% | 61.2% | -52.6% (active) | 14.3% | -50.8% (active)
CC(=O)N1c2ccccc2NC2=C(C(=O)NC2(C)C)C1c1ccco1 (stereo not drawn) | 91.2% | 96.8% | 94.9% | 112% | 98.4% | 67.2% | 75.7% | 96.5% | 93.9% | 77.7% | 100% | 77.1% | 80.5% | 96.4% | 58% | 77.2% | 96.6% | 94.6% | 75.1% | 68.6%
COC(=O)/C=C1\S/C(=N\NC(=O)c2cc3ccc2/C=C\c2ccc(cc2)/C=C\3)N(c2ccccc2)C1=O | 40.4% | 73.8% | 68.5% | 3% (active) | 60.7% | 75.3% | 41.5% | 69.1% | -0.285% (active) | 47.7% | 50.9% | 27% | 78.8% | 32.5% | 5.34% (active) | 72.5% | 62.6% | -22.5% (active) | 69.2% | 
COc1cc(NC(C)CCCNC(=O)CCC(=O)NCCCNCCCCCCCCNCCCNC(=O)CCC(=O)NCCCC(C)Nc2cc(OC)cc3cccnc23)c2ncccc2c1 (stereo not drawn) | 54.4% | 44.5% | 32.9% | 85.2% | 87.4% | 54.2% | 47.3% | 63% | 92.6% | 14.7% | 66.7% | 45.1% | 40.2% | 44% | 67.9% | 52.2% | 85.5% | 69% | 36.3% | 84.4%
CNC(=O)c1cncc(Cn2nc(C)c(NC(=O)c3ccc(COc4ccc(C(F)(F)F)cc4C)cc3)c2C)c1 | 49.3% | 58.1% | 88.8% | 56.9% | 62% | 79.2% | 49.2% | 55% | 68.8% | 66.9% | 67% | 37% | 73.8% | 78.2% | 83.7% | 70.8% | 40.4% | 80.7% | 18.4% | 73.3%
CC(=O)c1ccc(NS(=O)(=O)c2cccc(C(=O)Nc3ccc(Br)cc3)c2)cc1 | 36.4% [25 µM] | 43% [25 µM] | 89% [25 µM] | 82% [25 µM] | 75.7% [25 µM] | 47.7% [25 µM] | 46.4% [25 µM] | 61.9% [25 µM] | 58.7% [25 µM] | 77.7% [25 µM] | 94.6% [25 µM] | 44.4% [25 µM] | 56.2% [25 µM] | 94.1% [25 µM] | 61.7% [25 µM] | 60.8% [25 µM] | 23.8% [25 µM] | 66.5% [25 µM] | 44.6% [25 µM] | 
COc1cc(/C(C)=C(\c2ccc(Cl)cc2)c2ccc(OCCN3CCCC3)cc2)ccc1F | 67.4% | 87.8% | 71% | 87.2% | 6.04% (active) | 52.4% | 80% | 57.1% | 71.4% | 16.3% | 69.4% | 3.65% (active) | -2.59% (active) | 56.4% | 69.3% | 76.6% | 75.2% | 73.3% | 3.02% (active) | 
CC(Sc1nc2sc3c(c2c(=O)n1-c1ccc(Cl)cc1)CCCC3)C(=O)Nc1nc(-c2ccc(Br)cc2)cs1 (stereo not drawn) | 95.3% | 94.3% | 95.8% | 91.5% | 104% | 110% | 82.1% | 100% | 92.6% | 110% | 105% | 96.5% | 95.2% | 89.1% | 101% | 93.5% | 100% | 107% | 93% | 94%
CNCCn1c(=O)c2cc(OC)c(OC)cc2c2ccc3cc4c(cc3c21)OCO4 | -18.1% (active) | -98.8% (active) | -14.5% (active) | 3.19% (active) | -18.4% (active) | -5.84% (active) | -35.2% (active) | -81.2% (active) | -51% (active) | -61.6% (active) | 5.52% (active) | 2.28% (active) | -85.3% (active) | 0.962% (active) | -76.1% (active) | 11.9% | 6.74% (active) | -30.4% (active) | -76.3% (active) | -50.5% (active)
O=C(N/N=C/c1ccc(Oc2ccccc2)cc1)c1cnn2c1NC(c1ccccc1)C2 (stereo not drawn) | 61.2% | 89.2% | 32.2% | 33.6% | 1.16% (active) | 74.2% | 51.3% | 8.65% (active) | 41% | 51.6% | 49.2% | 46.4% | 20.5% | 72.8% | 71.5% | 64.5% | 18.6% | 37.5% | 59.8% | 
O=S(=O)(NCCCNc1nccc(-c2c(-c3cccc(F)c3)nc3sccn23)n1)c1cccc(F)c1 | 38.8% | 23.2% | 79.9% | 61.3% | 58.3% | 74.8% | 21.9% | 49.3% | 66.3% | 23.4% | 55.5% | 20.1% | 63.2% | 75.9% | 78.8% | 55.6% | 51.1% | 86.4% | 50.8% | 
C=C(C)[C@@H]1CC[C@]2(CN)CC[C@]3(C)[C@H](CC[C@@H]4[C@@]5(C)CCCNC(C)(C)[C@@H]5CC[C@]43C)[C@@H]12 | 10.5% | 53.9% | -42.7% (active) | 21.2% | -78.3% (active) | -29.4% (active) | -31% (active) | -68.4% (active) | -97.2% (active) | -71.2% (active) | -53.5% (active) | -56.1% (active) | -70.5% (active) | -79.7% (active) | -87.4% (active) | 22.9% | -59.6% (active) | -31.8% (active) | 46.3% | -77.7% (active)
COc1ccc(N2CCN(c3ccc(NC4=C(Cl)C(=O)c5ncccc5C4=O)cc3)CC2)cc1 | 26.2% | 52.8% | 46.9% | 56.2% | 17.6% | 85.8% | 43.8% | 36.1% | 80.1% | 43% | 35.3% | 4.16% (active) | 31% | 56.7% | 62.6% | 40% | 81.2% | 39.4% | 35.6% | 53.6%
O=C(O)c1ccc(-c2nn(-c3ccc(C(F)(F)F)cc3)cc2CNc2ccc(Oc3ccccc3)cc2)cc1 | 91.7% | 86.8% | 70.8% | 103% | 87.4% | 93.3% | 80.2% | 47.9% | 93.4% | 111% | 95.5% | 65.3% | 107% | 91.4% | 88.4% | 79.5% | 72.7% | 89.6% | 102% | 
